SMILES strings stand for the structures. Out of some 1,900 compounds screened, about 50 (3%) showed an effect of 50% or more. This is one part of a sample in which strong results are shown more often than they occur.

Sequence of p38/MK2 protein–protein interaction (VF-p38α / GST-MK2) (Q16539 2-360 limits assumed): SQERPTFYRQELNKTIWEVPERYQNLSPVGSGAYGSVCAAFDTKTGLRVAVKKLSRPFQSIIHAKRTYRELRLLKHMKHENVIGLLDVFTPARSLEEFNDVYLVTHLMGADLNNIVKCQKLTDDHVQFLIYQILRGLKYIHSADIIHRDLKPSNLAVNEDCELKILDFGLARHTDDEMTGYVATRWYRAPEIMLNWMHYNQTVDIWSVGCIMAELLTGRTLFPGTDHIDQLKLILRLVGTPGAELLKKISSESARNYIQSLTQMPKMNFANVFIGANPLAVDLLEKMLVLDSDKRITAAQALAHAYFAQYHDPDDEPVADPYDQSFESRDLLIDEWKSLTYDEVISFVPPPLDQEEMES

This assay deals with p38/MK2 protein–protein interaction (VF-p38α / GST-MK2) (Homo sapiens, UniProt Q16539). As to the kind of experiment: primary screen, percent of control activity; higher = less effect of the substance. Also on record: species or system HEK293T cell lysate transfected with VF-p38α and GST-MK2; unclear (methods say 'quintuplet replicates'). As to the method:
The TR-FRET assay was conducted in a 1536-well plate (Corning, catalog no. 3724) with HEK293T cell lysate transfected with VF-p38α and GST-MK2. Cell-lysate concentration was optimized with a titration experiment. Anti-Flag-Tb and anti-GST-d2 antibodies (Revvity, catalog no. 61FGBTLB) were used to couple p38α and MK2, respectively. A multiple-drop Combi dispenser (Thermo Scientific) combined reaction mixtures in quintuplet replicates. The TR-FRET signals were measured using a BMG Labtech PHERAstar FSX plate reader and normalized to the percent of DMSO control.
`CN(c1ncccc1CNc1nc(Nc2ccc3c(c2)CC(=O)N3)ncc1C(F)(F)F)S(C)(=O)=O` had a Pct of control of 106%.
The molecule `Cc1ccc(Sc2cncc3sc(C(N)=O)cc23)cc1` gave a Pct of control of 96.8%.
With `CS(=O)(=O)c1cccc(CNc2nc(Nc3ccc4c(c3)CCC(=O)N4)ncc2C(F)(F)F)c1` the figure was 34%; with `O=C(Oc1ccc([N+](=O)[O-])cc1)N1CCC(C(O)(c2ccc3c(c2)OCO3)c2ccc3c(c2)OCO3)CC1`, 94.2%.
Consider `COc1ccccc1N1CCN(CCN(C(=O)C2CCCCC2)c2ccccn2)CC1.O=C(O)C=CC(=O)O`, for which the Pct of control turned out to be 97.5%.
To `Nc1ccc(-c2ccc3ncc4ccc(=O)n(-c5cccc(C(F)(F)F)c5)c4c3c2)cn1` belongs 87.9%.
With `O=C(OC1Cc2c(O)cc(O)cc2OC1c1cc(O)c(O)c(O)c1)c1cc(O)c(O)c(O)c1` (single isomer, unassigned; (-)) the figure was 32.5%.
To `CC1CN(CC(=O)Nc2ccc3c(c2)Cc2cccc(-c4cc(=O)cc(N5CCOCC5)o4)c2S3)CC(C)O1` (centres unmarked) belongs 82.7%.
In turn, `O=C1C(Cl)=C(N2CCOCC2)C(=O)N1c1ccc(Cl)c(Cl)c1` gave a Pct of control of 35.9%.
To `CN1CCc2cc3c(cc2C1C1OC(=O)c2c1ccc1c2OCO1)OCO3` (single isomer, unassigned; (+)) belongs 93.7%; to `CC(C)(C)CC(C)(C)c1ccc(O)c(Cc2ccc(Cl)cc2Cl)c1`, 88.3%.
Regarding `OCc1c[nH]c2ccccc12`, the Pct of control stood at 76.2%.
`Cc1cc(-c2ncc(CC(=O)Nc3ccc(-c4cnccn4)cn3)cc2C)ccn1` registered a Pct of control of 98%.
Regarding `O=C(O)c1ccc(N2C(=O)C(=Cc3ccc(-c4ccc([N+](=O)[O-])cc4)o3)C=C2c2ccccc2)cc1`, the Pct of control came out at 24.8%.
With `Br.CN1C2CC(OC(=O)C(CO)c3ccccc3)CC1C1OC12` (centres unmarked) the figure was 98.3%; with `CC(C)Cc1ccc(C(C)C(=O)O)cc1` (centres unmarked), 93%.
`Cc1onc(-c2ccccc2)c1-c1ccc(S(N)(=O)=O)cc1` showed a Pct of control of 91.8%.
To `O=NN(CCCl)C(=O)NC1CCCCC1` belongs 82.9%.
With `O=C(c1ccc(F)cc1)C1CCN(CCn2c(=O)[nH]c3ccccc3c2=O)CC1` the figure was 84.3%.
With `Cc1cc(C(C#N)c2ccc(Cl)cc2)c(Cl)cc1NC(=O)c1cc(I)cc(I)c1O` (centres unmarked) the figure was 45.2%; with `CC(=O)Nc1cccc(-n2c(=O)n(C3CC3)c(=O)c3c(Nc4ccc(I)cc4F)n(C)c(=O)c(C)c32)c1`, 93.7%; with `O=c1[nH]c2ccccc2n1CCCN1CCC(n2c(=O)[nH]c3cc(Cl)ccc32)CC1`, 91.8%.
For the molecule `O=C(O)CCC1CCC(c2cc(F)ccc2F)(S(=O)(=O)c2ccc(Cl)cc2)CC1` (centres unmarked), the Pct of control is 85.6%.
With `CNCC(O)c1ccc(O)c(O)c1.O=C(O)C(O)C(O)C(=O)O` (centres unmarked) the figure was 92.6%; with `Cc1cc(Nc2ccc(NC(=O)c3ccc(Nc4ccnc5ccccc45)cc3)cc2)nc(N)n1`, 17.7%.
With `Cc1c(CN2CCN(C(=O)C(C)O)CC2)sc2c(N3CCOCC3)nc(-c3cnc(N)nc3)nc12` (centres unmarked) the figure was 96.8%; with `CN(C)CCc1ccc(O)cc1`, 89.6%.
To `Cl.O=C(O)Cc1cccc(OCCCN(Cc2cccc(C(F)(F)F)c2Cl)CC(c2ccccc2)c2ccccc2)c1` belongs 39.4%; to `CCCC(NC(=O)C(C#N)=Cc1cccc(Br)n1)c1ccccc1` (centres unmarked), 20.3%; to `COc1cc(=C2C=c3ccccc3=N2)[nH]c1=Cc1[nH]c(C)cc1C.CS(=O)(=O)O`, 37.5%.
The molecule `O=C1NC(=O)C(=Cc2ccc3nccc(-c4ccncc4)c3c2)S1` had a Pct of control of 126%.
To `CCOC(=O)n1ccn(C)c1=S` belongs 98.2%; to `COc1ccc(-c2cnc3c(-c4cccc5ncccc45)cnn3c2)cc1`, 23.2%; to `CCOc1nc2cccc(C(=O)O)c2n1Cc1ccc(-c2ccccc2-c2nc(=O)o[nH]2)cc1`, 94.5%.
`O=C(C=Cc1cccc(S(=O)(=O)Nc2ccccc2)c1)NO` returned a Pct of control of 103%.
On to `CCOc1nc2cccc(C(=O)OC(C)OC(=O)OC3CCCCC3)c2n1Cc1ccc(-c2ccccc2-c2nn[nH]n2)cc1` (centres unmarked), for which the Pct of control is recorded as 32.4%.
With `O=C(Nc1ccncc1)c1cc([N+](=O)[O-])ccc1Cl` the figure was 103%.
In turn, `Cc1ccccc1-n1c(Cn2ncc3c(N)ncnc32)nc2cccc(C)c2c1=O` came in with a Pct of control of 93.1%.
On to `NC(=O)N1c2ccccc2C=Cc2ccccc21`, for which the Pct of control was found to be 93.5%.
With `CCNCC.O=C(O)Cc1ccccc1Nc1c(Cl)cccc1Cl` the figure was 95.1%; with `CC1=CC(=O)NS(=O)(=O)O1.[K]`, 95.6%.
Take `Nc1ncnc2c1ncn2[C@@H]1O[C@H](CO)[C@@H](O)[C@@H]1O` [S1784]: the Pct of control is given as 91.5%.
With `CCn1cc(C(=O)O)c(=O)c2ccc(C)nc21` the figure was 103%; with `COc1ccc(C2C(=O)c3ccccc3C2=O)cc1`, 93.2%.
As for `O=c1c(O)c(-c2cc(O)c(O)c(O)c2)oc2cc(O)cc(O)c12`, the Pct of control worked out at 43.2%.
To `CC1(C)CCC(C)(C)c2cc(NC(=O)c3ccc(C(=O)O)cc3)ccc21` belongs 92.2%.
To `NNC(=O)c1ccncc1` belongs 86.5%.
With `CN1CCN(c2nc(C3=C(c4c[nH]c5ccccc45)C(=O)NC3=O)c3ccccc3n2)CC1` the figure was 109%; with `CCOC(=O)c1ccc(N2NC(=O)C(=Cc3ccc([N+](=O)[O-])o3)C2=O)cc1`, 34.2%.
Turning to `CC(C)(C)c1cc(C(C)(C)C)c(NC(=O)c2c[nH]c3ccccc3c2=O)cc1O`, the Pct of control is reported as 111%.
With `COc1cc2nccc(Oc3ccc(NC(=O)C4(C(=O)Nc5ccc(F)cc5)CC4)cc3)c2cc1OC.O=C(O)CC(O)C(=O)O` the figure was 72.9%; with `COC(=O)Nc1nc2ccc(C(=O)c3cccs3)cc2[nH]1`, 97.5%.
To `COCCOc1ccc2c(c1)ncn2-c1ccc2cccc(N3CCC(N)CC3)c2n1` belongs 51.7%.
In the case of `O=C(O)CC1CC(c2ccccc2)=NO1` (centres unmarked), the Pct of control was 86.5%.
The molecule `CNC(=O)c1cc(Oc2ccc(NC(=O)Nc3ccc(Cl)c(C(F)(F)F)c3)cc2)ccn1.Cc1ccc(S(=O)(=O)O)cc1` returned a Pct of control of 69.1%.
With `CC(NC(=O)C(C#N)=Cc1cccc(Br)n1)c1ccccc1` (centres unmarked) the figure was 24.1%; with `O=C1c2cccc(O)c2C(=O)c2c(O)cc(CO)cc21`, 33.9%; with `CCOc1nc2cccc(C(=O)O)c2n1Cc1ccc(-c2ccccc2-c2nn[nH]n2)cc1`, 95%.
`O.O.O=c1c(O)c(-c2ccc(O)c(O)c2)oc2cc(O)cc(O)c12`: the Pct of control was 73.1%.
With `CC1CCc2c(N3CCC(O)CC3)c(F)cc3c(=O)c(C(=O)O)cn1c23` (centres unmarked) the figure was 90.3%; with `CCOc1ccccc1-n1c(C(C)N2CCN(C(=O)COc3ccc(Cl)cc3)CC2)nc2ccccc2c1=O` (centres unmarked), 100%; with `CS(=O)(=O)O.CS(=O)(=O)O.Cc1ccc(C(=O)Nc2ccc(CN3CCN(C)CC3)c(C(F)(F)F)c2)cc1C#Cc1cnc2[nH]ncc2c1`, 73.8%.
To `O=[N+]([O-])C=Cc1ccc2c(c1)OCO2` belongs 40.3%; to `NC(=O)N/N=C/c1ccc([N+](=O)[O-])o1`, 106%.
To `CCCNC(C)C(=O)Nc1ccccc1C` (centres unmarked) belongs 96.3%.
Take `Cl.Cl.O=C1c2c(O)ccc(O)c2C(=O)c2c(NCCNCCO)ccc(NCCNCCO)c21`: the Pct of control worked out at 92%.
To `COc1cc2nccc(Oc3ccc(NC(=O)C4(C(=O)Nc5ccc(F)cc5)CC4)cc3)c2cc1OC` belongs 70.5%; to `CCCCCCNC(=O)n1cc(F)c(=O)[nH]c1=O`, 110%.
Molecule `CCC(NC(C)C)C(O)c1ccc(O)c(O)c1.CS(=O)(=O)O` (centres unmarked) displayed a Pct of control of 90%.
The molecule `Cc1cc(C(=O)CN2CCCC2)c(C)n1-c1ccc(F)cc1` displayed a Pct of control of 88.5%.
To `CS(=O)(=O)CCNCc1ccc(-c2ccc3ncnc(Nc4ccc(OCc5cccc(F)c5)c(Cl)c4)c3c2)o1` belongs 88.1%; to `Cc1ccc(-n2sc(=O)n(Cc3ccc(F)cc3)c2=O)cc1`, 114%; to `COc1ccc2nc([S@@+]([O-])Cc3ncc(C)c(OC)c3C)[nH]c2c1`, 89.4%.
To `CN(C)CCCN1c2ccccc2Sc2ccc(C(F)(F)F)cc21.Cl` belongs 95.7%.
Take `Cc1cc2c(cc1S(N)(=O)=O)S(=O)(=O)CCC2`: the Pct of control worked out at 94.1%.
With `Cc1cc(C(C#N)c2ccc(Cl)cc2)c(Cl)cc1NC(=O)c1cc(I)cc(I)c1[O-].[Na+]` (centres unmarked) the figure was 46.2%; with `CC(=O)Oc1cc2c(s1)CCN(C(C(=O)C1CC1)c1ccccc1F)C2` (centres unmarked), 87.9%; with `COc1ccc(C2=NC(c3ccc(Cl)cc3)C(c3ccc(Cl)cc3)N2C(=O)N2CCNC(=O)C2)c(OC(C)C)c1` (centres unmarked) [S8065], 100%.
In turn, `COc1cc(-c2ncn(C=CC(=O)OC(C)C)n2)cc(C(F)(F)F)c1` displayed a Pct of control of 91.8%.
To `CN(C)CC(c1ccc(O)cc1)C1(O)CCCCC1` (centres unmarked) belongs 98.6%.
For the molecule `CCc1ccc(CCOc2ccc(CC3SC(=O)NC3=O)cc2)nc1` (centres unmarked), the Pct of control was 97.3%.
With `CCCCCCCCCCCC1=C(O)C(=O)C=C(O)C1=O` the figure was 42%; with `COc1cc2c(cc1-c1c(C)noc1C)ncc1[nH]c(=O)n(C(C)c3ccccn3)c12` (centres unmarked), 53.6%.

Values taken from paper PMC12751014, “Non-Catalytic Inhibitors of the p38/MK2 Interface: Repurposing Approved Drugs to Target Neuroinflammation in Alzheimer’s Disease” (Journal of Medicinal Chemistry, 2025).
